High-throughput results from PubChem.
TEAD-YAP inh = TEAD-YAP interaction inhibition; HEK-TIYL cells, TEAD-Gal4/YAP UAS-luciferase luminescence; inhibition, % at 9.12 µM; 640,000 compounds, 1.4% hits; in the data active = inhibition above about 32%
MITF primary = blocks human microphthalmia-associated transcription factor. O75030. AlphaScreen MITF homodimerization, bead proximity signal. inhibition, % at 2.6 µM. 650,000 compounds, 0.91% hits. AID 1259374; in the data active = inhibition above about 50%
FBW7 activator = human FBW7 E3 ligase activation, primary screen. Q969H0. AlphaScreen FBW7–phospho-cyclin E peptide binding, activator screen. normalized activity (activation), % at 26.1 µM. 650,000 compounds, 0.13% hits. AID 1259310; in the data active = normalized activity above about 1.9%;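 also: purified mutant Fbw7 with reduced substrate affinity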
GPR151 ag = activators of human GPR151 | PathHunter beta-arrestin GPR151 cells, luminescence | Q8TDV0 | activation, % at 11.2 µM | 650,000 compounds, 1% hits; in the data active = activation above about 4.9%
Target sequence (Q8TDV0 whole entry, looked up): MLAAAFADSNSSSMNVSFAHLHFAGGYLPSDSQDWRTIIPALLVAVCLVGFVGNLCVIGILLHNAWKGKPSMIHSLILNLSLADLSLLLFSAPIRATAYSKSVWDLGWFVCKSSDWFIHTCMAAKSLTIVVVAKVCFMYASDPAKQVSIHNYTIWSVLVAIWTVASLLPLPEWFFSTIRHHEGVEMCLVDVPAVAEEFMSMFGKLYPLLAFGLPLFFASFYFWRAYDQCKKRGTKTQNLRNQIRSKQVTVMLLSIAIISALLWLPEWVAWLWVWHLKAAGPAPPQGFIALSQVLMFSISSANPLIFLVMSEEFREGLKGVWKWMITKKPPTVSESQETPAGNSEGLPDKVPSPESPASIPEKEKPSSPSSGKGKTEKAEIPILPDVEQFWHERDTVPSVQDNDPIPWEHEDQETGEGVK
MITF inh conf = confirmation of human MITF inhibitors; shares compounds with MITF primary; AlphaScreen MITF homodimerization, biotin/His-MITF beads; inhibition, % at 2.6 µM; 4,700 compounds, 16% hits;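 active = inhibition above a cutoff derived from the DMSO control wells, cut at about 28% in these data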;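 also: inhibitors lower the bead chemiluminescence by keeping MITF from dimerizing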
AlphaScreen DR = AlphaScreen optical interference, dose response counter-screen; IC50, µM; shares compounds with MITF primary; 480 compounds, 6% hits; AlphaScreen optical interference counterscreen, cell-free; call rule not given here
AlphaScreen intf2 = AlphaScreen optical interference, counter-screen; shares compounds with MITF primary; LysRS AlphaScreen counterscreen, signal interference, triplicate; inhibition, % at 2.6 µM; 4,700 compounds, 7.6% hits; AID 1259376;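 active = inhibition above a cutoff derived from the DMSO control wells, cut at about 30% in these data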
Large screens that a line does not name were inactive (follow-up assays come after a bar, where shown). A selection: hits, their analogues and other compounds. The true share with any hit is near 3.5%.

CCNC(=S)N1CCn2cccc2C1c1cc(OC)c(OC)c(OC)c1 (stereo not given)	none
COc1ccc(OCC(O)Cn2c(N3CCCC3)nc3c2c(=O)[nH]c(=O)n3C)cc1 (stereo not given)	none
O=Cc1cn(CC(=O)NCc2ccccc2)c2ccccc12	none
Cc1cc(C)nc(SCc2cc(=O)c(OC(=O)C3(c4ccc(Cl)cc4)CCCC3)co2)n1	MITF primary 102 | MITF inh conf inactive | AlphaScreen intf2 inactive
O=C(CC(NCc1ccccn1)C(=O)O)Nc1ccccc1Cl (stereo not given)	MITF primary 104 | MITF inh conf 89 | AlphaScreen intf2 100
CCOCCN1CCN(c2cc(C)nc3cc(-c4ccc(F)cc4)nn23)CC1	none
c1cc2c(cc1Nc1nc(N3CCOCC3)nc(N3CCOCC3)n1)OCO2	none
Cc1ccccc1CN1CCN(C2C3CC4CC(C3)CC2C4)CC1 (stereo not given)	MITF primary 73.9 | MITF inh conf inactive | AlphaScreen intf2 inactive
COc1cccc(CC(=O)Nc2nnc(-c3ccco3)c(-c3ccco3)n2)c1	MITF primary 63 | MITF inh conf 80 | AlphaScreen DR inactive | AlphaScreen intf2 inactive
COc1cccc(C(=O)NNC(=O)C(=O)NCC(C)C)c1	none
COc1ccc(-c2csc(NC(=O)c3csc(C)c3)n2)cc1	none
CSc1ccccc1C(=O)Nc1nc(-c2ccc(C#N)cc2)cs1	none
OC1(c2ccc(Cl)cc2)CN(c2ccccc2)C2=[N+]1CCCC2 (stereo not given)	none
O=C(CSc1ccc(-c2ccccn2)nn1)Nc1ccccc1F	MITF primary 52 | MITF inh conf 56 | AlphaScreen intf2 88
COC(=O)c1ccc(NC(=O)c2ccc3c(c2)C(=O)N(c2cccc([N+](=O)[O-])c2)C3=O)cc1	none
NC(=O)C1CCN(C(=O)c2cc(-c3ccco3)nc3ccccc23)CC1	MITF primary 97 | MITF inh conf 75 | AlphaScreen DR inactive | AlphaScreen intf2 inactive
c1ccc(C2CCC(N3CCN(C4CCCCCC4)CC3)CC2)cc1 (stereo not given)	MITF primary 62.9 | MITF inh conf inactive | AlphaScreen intf2 inactive
O=C(c1cccc(Cl)c1)N1CCN(Cc2c[nH]c3ccccc23)CC1	none
COC(=O)c1ccc(CN2CCN(Cc3nc4ccccc4[nH]3)CC2)o1	MITF primary 73.1 | MITF inh conf inactive | AlphaScreen intf2 inactive
COc1ccc(C(N)c2nccn2C)cc1OC (stereo not given)	MITF primary 64 | MITF inh conf inactive | AlphaScreen intf2 61
O=C(CC1(O)C(=O)Nc2ccc([N+](=O)[O-])cc21)c1ccccc1 (stereo not given)	MITF primary 69 | MITF inh conf inactive | AlphaScreen intf2 inactive
Cc1cc(C)c(C)c(OCCOCCNC(C)(C)C)c1	MITF primary 64 | MITF inh conf inactive | AlphaScreen intf2 inactive
CCOC(=O)C1CCCCN1Cc1ccccc1C(F)(F)F (stereo not given)	MITF primary 52.9 | MITF inh conf inactive | AlphaScreen intf2 inactive
Cc1c(C(=O)OCc2ccccc2)sc2nc[nH]c(=O)c12	none
O=S(=O)(Cc1ccc(Cl)cc1)NC1CCCCC1	none
COc1cc(OC)c(NC(=O)c2ccc(N3CC4CC(C3)c3cccc(=O)n3C4)c(NC(=O)c3cccc(C(F)(F)F)c3)c2)cc1Cl (stereo not given)	none
Cc1ccc(OCC(=O)N/N=C/c2cc3c(cc2[N+](=O)[O-])OCO3)cc1C	none
c1ccc(OCc2nc3ccccc3n2CC2CCN(Cc3ccccn3)CC2)cc1	MITF primary 90 | MITF inh conf inactive | AlphaScreen intf2 inactive
CCn1c2ccccc2c2cc(CN3CCN(Cc4ccc(C(F)(F)F)cc4)CC3)ccc21	MITF primary 53.6 | MITF inh conf inactive | AlphaScreen intf2 inactive
CC1(C(=O)N/N=C/c2cccnc2)CC1(Cl)Cl (stereo not given)	MITF primary 59.5 | MITF inh conf inactive | AlphaScreen intf2 inactive
CC1CCCC(N2CCN(Cc3cccc(Cl)c3)CC2)C1 (stereo not given)	MITF primary 67.3 | MITF inh conf inactive | AlphaScreen intf2 inactive
Cc1cc(Cl)cc(Cl)c1OCCCCNCCN1CCOCC1	MITF primary 62 | MITF inh conf inactive | AlphaScreen intf2 inactive
CCOc1ccc(NC(=O)CN2C(=O)C(C)SC(C)C2=O)cc1 (stereo not given)	none
COc1ccccc1COCC(O)CNCCCN(C)C (stereo not given)	MITF primary 56.1 | MITF inh conf inactive | AlphaScreen intf2 inactive
Cc1cc(NC(=O)c2ccc(N3CCCCS3(=O)=O)cc2)ccc1Br	none
C=CCOC(=O)COc1ccc2c(=O)c(Oc3ccc(OC)cc3)coc2c1	MITF primary 75 | MITF inh conf inactive | AlphaScreen intf2 inactive
Nc1c(C(=O)Nc2ccc(Cl)cc2)nnc2cc(-c3ccc(Cl)cc3)nn12	MITF primary 82.0 | MITF inh conf inactive | AlphaScreen intf2 inactive
CC(C)c1ccccc1OCC(O)CNC1CCN(Cc2ccccc2)C1 (stereo not given)	MITF primary 69.4 | MITF inh conf inactive | AlphaScreen intf2 inactive
O=C(O)c1ccc(O)c(C=Nc2ccc(N=Cc3cc(C(=O)O)ccc3O)cc2)c1	MITF primary 70 | MITF inh conf 73 | AlphaScreen DR inactive | AlphaScreen intf2 inactive
COC(=O)C1=CN(Cc2ccc(Cl)cc2)C=C(C(=O)OC)C1c1ccc2c(c1)OCO2	none
O=S(=O)(c1ccc(F)cc1)N1CCN(Cc2ccncc2)CC1	MITF primary 73 | MITF inh conf inactive | AlphaScreen intf2 inactive
CC12COC3(C(=O)Nc4ccccc4)CC1CCC32C (stereo not given)	none
Cc1cc(OCCN2CCN(Cc3ccccc3)CC2)ccc1[N+](=O)[O-]	MITF primary 82 | MITF inh conf inactive | AlphaScreen intf2 inactive
c1ccc(COc2ccc(OCCCN3CCNCC3)cc2)cc1	TEAD-YAP inh 58, MITF primary 62 | MITF inh conf inactive | AlphaScreen intf2 inactive
Cc1nc(NC(C)c2ccccc2)cc(-c2cncc(Br)c2)n1 (stereo not given)	none
Fc1cc(F)c(F)c(SCCc2ccncc2)c1F	MITF primary 90.2 | MITF inh conf inactive | AlphaScreen intf2 inactive
Cc1c(C(=O)OCCN2CCOCC2)oc2ccccc12	none
CCOC(=O)c1c(C)[nH]c(C)c1C(=O)COC(=O)c1ccc(O)cc1	none
CCOC(=O)c1sc(NC(=O)c2ccccc2)nc1C	none
CCOC(=O)N1CCN(C(=O)C2CCN(Cc3ccc(OC)c(OC)c3)CC2)CC1	MITF primary 52 | MITF inh conf inactive | AlphaScreen intf2 inactive
c1ccc(CNc2nc(N3CCN(Cc4ccc5c(c4)OCO5)CC3)nc3nc[nH]c23)cc1	none
Cc1ccc2nc3c(cc(C(N)=O)c(=N)n3CCc3ccccc3)c(=O)n2c1	TEAD-YAP inh 39
N#Cc1c(-c2ccccc2F)c(C#N)c2nc3ccccc3n2c1N	TEAD-YAP inh 42
Cn1cc(-c2ccc(-c3ccnc(Nc4ccc(-n5cnc(N6CCOCC6)n5)cc4)n3)cc2)cn1	none
Cc1ccc(CNC(=O)Nc2c(C)n(-c3ccccc3)c(=O)n2C)cc1	none
